TDP1 cell noCPT: qHTS for Inhibitors of human tyrosyl-DNA phosphodiesterase 1 (TDP1): qHTS in cells in absence of CPT; DT40 Tdp1-/- hTDP1 cells, no CPT, ATP luminescence, 48 h; 420,000 tested, 15% active; Potency, µM (top dose mostly 46.2 µM), without a hit: at the top dose activity change, negative = growth inhibition, most hits filed as inhibitors; AID 686978, 2013; further: on the % scale 0 is the no-effect control and ±100 the full control effect; nearly all actives have a fitted effect of over 55% in size
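Chicken DT40 Tdp1-/- cells stably complemented with human TDP1 were seeded at 400 cells/well with DMSO in place of 20 nM camptothecin. After compound pinning, cells grew at least 48 hr at 37 °C; viability read by CellTiter-Glo luminescence.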
HT1080 IDH1KD tx: HT-1080 IDH1 knockdown cell toxicity (counter line). Potency, µM (titrated, usually from 46.1 µM), for inactives: at the top dose activity, negative = toxicity, usual class: cytotoxic. HT-1080 IDH1 knockdown viability, ATP luminescence, 48 h. 360,000 tested, 2% active;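 further: 0% = DMSO wells and -100% = cell-free medium wells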
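IDH1KD HT-1080 cells, 750/well, RPMI + 5% FBS; compound pinned after 2 h settling; 48 h, 37 °C; CellTiter-Glo luminescence; % activity normalised to DMSO and no-cell wells; curves fitted, classed by r2 and efficacy.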
HT1080NT lethal: kills 2HG-producing HT-1080-NT fibrosarcoma cells. AID 686970. Potency, µM (doses to about 46.1 µM), inactives show top-dose activity, negative = less viability, actives largely listed as cytotoxic. HT-1080-NT fibrosarcoma viability, CellTiter-Glo ATP luminescence, 48 h. 360,000 tested, 1.6% active;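 further: NT is the 2HG producing partner of a matched IDH1 knockdown line; 0% = DMSO-treated cells and -100% = media-only wells without cells; nearly all actives have a fitted effect of over 55% in size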
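Viability of the 2HG-overproducing fibrosarcoma line after 48 hours of compound exposure at 37 degrees C was determined by luminescence with CellTiter-Glo, and concentration-effect curves were then fitted and categorized.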
TGFb SMAD3 inh: blocks TGF-b signaling; HepG2 CAGA-GFP TGF-b/SMAD3 reporter, GFP fluorescence, 18 h; TGF-beta stimulated, 500 pg/mL final; Potency, µM (doses to about 46.1 µM), for inactives: at the top dose activity, negative = inhibition, most hits filed as inhibitors; 410,000 tested, 1.2% active; further: on the % scale 0 is the no-effect control and ±100 the full control effect; nearly all actives have a fitted effect of over 65% in size
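Inhibition was scored as loss of TGF-beta-induced (500 pg/mL final, 18 hours, 37 degrees C) GFP in HEPG2 cells carrying a CAGA-GFP reporter, in DMEM with 1% FBS. Well GFP was summed per cell; Activity was normalised to unstimulated and stimulated DMSO wells, then concentration-response fitting.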
HepG2 tox: HepG2 cytotoxicity, counter-screen for TGF-b inhibitors; HepG2 CAGA-GFP viability, ATP luminescence, 18 h; Potency, µM (highest dose often 46.1 µM), for the others: at the highest dose activity change, negative = cytotoxicity, most hits filed as cytotoxic; 410,000 tested, 0.76% active; AID 588856
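HepG2 CAGA-GFP cells (1000/well, DMEM with 1% FBS) received compound, then TGF-beta at 500 pg/mL final, and were incubated 18 hours at 37 degrees C. Viability was read by CellTiter-Glo luminescence. Media-only wells were set as complete cell-killing and DMSO as no toxicity.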
TDP1 cell CPT: DT40-hTDP1 cell growth loss with CPT. chicken DT40 Tdp1-/-;hTDP1 cells + 20 nM CPT, ATP luminescence, 48 h. Potency, µM (doses to about 46.2 µM), inactives show top-dose activity change, negative = growth inhibition, usual class: inhibitors. 420,000 tested, 12% active. AID 686979; further: on the % scale 0 is the no-effect control and ±100 the full control effect; nearly all actives have a fitted effect of over 55% in size
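Chicken DT40 Tdp1-/- cells complemented with human TDP1, 400 cells/well, exposed to compounds plus 20 nM camptothecin for at least 48 h at 37 C; viability read as ATP content by CellTiter-Glo luminescence.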
* marks the source's active call; other numbers are inactive results; u = inconclusive; x = not tested or not shown; [ ] = another dose, or the depositor's remark. Most compounds without a hit are left out; they make up all but 17% or so of the library. The call rests on the fitted dose curve; in most records, active means well fitted curve in the direction sought with a large enough effect; inconclusive means small, poorly fitted or top-dose-only effect, or another doubt; inactive means no such curve, though single readings can be large; an effect the other way counts as inactive or inconclusive. Potency means the concentration at half of the fitted maximal effect.

SMILES	TDP1 cell noCPT	HT1080 IDH1KD tx	HT1080NT lethal	TGFb SMAD3 inh	HepG2 tox	TDP1 cell CPT
CCC(CC)C(=O)Nc1ccc2nc(SCC(=O)N3CCOCC3)sc2c1	u	x	x	0%	-2%	u
O=C(c1ccc2c(Cl)c3c(nc2c1)CCCC3)N1CCN(c2cccc(C(F)(F)F)c2)CC1	-12%	x	x	1%	6%	-9%
COc1ccccc1N(Cc1cc(=O)[nH]c2ccccc12)C(=O)c1ccc([N+](=O)[O-])cc1	12µM*	16%	16%	u	12%	21µM*
O=[N+]([O-])c1ccc(S(=O)(=O)CC(CN2CCOCC2)N2CCOCC2)cc1 (centres undefined)	u	-8%	-13%	-4%	-14%	u
Cc1ccc(S(=O)(=O)NC(CC(C)C)C(=O)NCCCn2nc(C)cc2C)cc1 (centres undefined)	3%	0%	-3%	-3%	-5%	2%
O=C(Nc1ccccc1)N1CCCC(c2nc(-c3ccc(F)cc3)no2)C1 (centres undefined)	18µM*	-10%	-4%	-13%	-21%	u
O=C1CCCc2cc(S(=O)(=O)N3CCCC(C(=O)NCc4ccc(Cl)cc4)C3)ccc2N1 (centres undefined)	x	x	x	-1%	-18%	x
Cc1ccc(C2=NC3(CCCC3)N=C2SCC(=O)Nc2ccc3c(c2)OCCO3)cc1	-7%	-2%	1%	u	-24%	u
CCCCCCc1ccc(N2C[C@H](Cc3ccccc3)[C@@H](CC(=O)Nc3ccccc3)C2=O)cc1	u	1%	11%	-1%	-23%	u
CC(C)OCCc1cccc[n+]1[O-]	-3%	1%	u	24%	-8%	-21%
CCOc1ccccc1NC(=O)c1cnn2c(C(F)F)cc(-c3ccccc3)nc12	23µM*	x	x	0%	-27%	15µM*
CC(=O)c1c(C)[nH]c(C(=O)Nc2nc(-c3ccc(Cl)cc3)cs2)c1C	u	13%	7%	-1%	16%	21µM*
NC1CCc2ccc([N+](=O)[O-])cc21 (centres undefined)	u	x	x	-3%	-7%	-4%
CCNC(=O)Cc1ccc(NC(=O)N2CCCCc3ccccc32)cc1	-11%	x	x	u	17%	-14%
COc1cc(CN2C[C@@H](CO)O[C@@H](n3cnc4c(NC5CCC5)ncnc43)C2)cc(OC)c1OC	1%	19%	7%	6%	0%	2%
CC(=O)Nc1cc(-c2cccc(CO)c2)cn2c(-c3ccc(F)cc3)cnc12	u	-19%	-2%	-4%	-12%	23µM*
COc1ccc(C(=O)/C=C/Nc2ccc(NC(C)=O)cc2)cc1OC	u	u	u	u	6%	16µM*
CCOC(=O)c1c(C)[nH]c(C)c1S(=O)(=O)N1CCC(C(=O)N2CCN(c3cccc(C)c3C)CC2)CC1	u	x	x	u	-35%	18µM*
O=C(NC[C@H](O)c1ccccc1)c1ccccc1	-9%[9.04 µM]	x	x	x	x	-13%[9.04 µM]
Cc1ccc(C)c(Cn2c3ccccc3c3cnn(CC(=O)NCC(C)c4ccccc4)c(=O)c32)c1 (centres undefined)	23µM*	x	x	-1%	-11%	13µM*
O=C(CC1(O)C(=O)N(CCc2ccccc2)c2ccc(Br)cc21)c1ccccc1O (centres undefined)	5.8µM*	x	x	u	-89%	5.2µM*

Screening results (PubChem)
